The nature of assay [1]: qHTS assay to identify small molecule agonists of the hypoxia (HIF-1) signaling pathway - cell viability counter screen (AID 1224844; calls by dose curve; further: nearly all actives have a fitted effect of over 50% in size). The procedure, abridged:
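HRE-bla ME-180 cells in medium with 0.5% dialyzed FBS were preincubated 5 hrs at 37C, exposed to compounds for 17 hrs, then viability was read as CellTiter-Glo luminescence after 30 min at room temperature, in the reporter wells.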
For orientation: Quantitative high-throughput screening tests each substance at several concentrations.

Assay [2] is described as follows: qHTS assay to identify small molecule agonists of H2AX (AID 1224845; active means well fitted activation curve with a large enough effect in the signal ratio in the repeat runs, not every such curve was filed as active; the % refers to the signal ratio). The gist of the method: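 Wild-type CHO-K1 cells plated overnight, then exposed 3 hr at 37C to compounds at 15 concentrations (0.76% DMSO). Lysed, then HTRF anti-pH2AX(S139)-cryptate/anti-H2AX-d2 detection after 24 hr at room temperature; emissions 665 and 620 nm.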
A short description of assay [3]: qHTS assay to identify small molecule agonists of the hypoxia (HIF-1) signaling pathway (AID 1224846; active means well fitted activation curve with a large enough effect in the signal ratio in the repeat runs, not every such curve was filed as active; the % refers to the signal ratio). The gist of the method:
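HRE-bla ME-180 cells (beta-lactamase reporter under hypoxia response element) were plated at 2,000 cells/well in medium with 0.5% dialyzed FBS, rested 5 hrs, then given compounds in DMSO for 17 hrs at 37C, 5% CO2. Reporter induction was read with CCF4-AM FRET substrate.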

Assay [4] is described as follows: qHTS RealTime-Glo MT Cell Viability Assay in HepG2 cells - 24 hour (AID 1224867). Further: nearly all actives have a fitted effect of over 50% in size. The gist of the method:
(§1)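 Cells + NanoLuc/prosubstrate dispensed (600 cells/well) → 5 h at 37 C/5% CO2 → compounds in DMSO transferred → 40 h incubation at 37 C, luminescence read at 0, 8, 16, 24, 32, 40 h.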

Assay [5] can be described thus: qHTS RealTime-Glo MT Cell Viability Assay in HEK293 cells - 32 hour (AID 1224868). Further: top concentration of the series differs between compounds; nearly all actives have a fitted effect of over 50% in size. The procedure, abridged: (§2)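 Tox21 10K qHTS, HEK293, 600 cells/well, RealTime-Glo reagent co-dispensed with cells; 5 h preincubation, compound by pintool, 37 C, luminescence at 0–40 h.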
Assay [6] is described as follows: A CellTox Green Cytotoxicity Assay to monitor cytotoxicity in HEK293 cells - 0 hour (AID 1224869). Further: nearly all actives have a fitted effect of over 50% in size. The gist of the method:
(§3)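 HEK293 cells premixed with CellTox Green dye were seeded at 600 cells/well and left 5 h at 37 C/5% CO2 before pin transfer of 23 nL compound in DMSO. Fluorescence from dye bound to dead-cell DNA was read during 40 h treatment.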

Assay [7] is described as follows: A CellTox Green Cytotoxicity Assay to monitor cytotoxicity in HEK293 cells - 40 hour (AID 1224871). Further: nearly all actives have a fitted effect of over 45% in size. Further: potency means the concentration at half of the fitted maximal effect. The gist of the method: as §3
A short description of assay [8]: qHTS RealTime-Glo MT Cell Viability Assay in HEK293 cells - 16 hour (AID 1224872). The procedure, abridged: as §2
Assay [9] can be described thus: qHTS RealTime-Glo MT Cell Viability Assay in HepG2 cells - 8 hour (AID 1224873). Further: nearly all actives have a fitted effect of over 55% in size. The gist of the method: (§4)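 HepG2 cells mixed with RealTime-Glo MT reagents (NanoLuc plus cell-permeant prosubstrate) were seeded at 600 cells/well, incubated 5 h at 37 C/5% CO2, then pinned with compounds in DMSO; nonlytic luminescence tracked viability during 40 h treatment.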
The nature of assay [10]: qHTS RealTime-Glo MT Cell Viability Assay in HEK293 cells - 40 hour (AID 1224874). Further: nearly all actives have a fitted effect of over 50% in size. Further: potency means the concentration at half of the fitted maximal effect. The conditions noted are these: RealTime-Glo luminescence; max response: hits give low values. The gist of the method: (§5)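 HEK293 cells mixed with RealTime-Glo reagents (NanoLuc plus cell-permeant prosubstrate) at 600 cells/well, preincubated 5 h at 37 C/5% CO2, then given 23 nL compound in DMSO. Nonlytic luminescence from viable cells was read at 0, 8, 16, 24, 32 and 40 h.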

The nature of assay [11]: A CellTox Green Cytotoxicity Assay to monitor cytotoxicity in HEK293 cells - 24 hour (AID 1224875). Further: nearly all actives have a fitted effect of over 45% in size. The gist of the method:
as §3

The nature of assay [12]: A CellTox Green Cytotoxicity Assay to monitor cytotoxicity in HepG2 cells - 16 hour (AID 1224876). Further: nearly all actives have a fitted effect of over 45% in size. The gist of the method: (§6)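 HepG2 cells were seeded together with the CellTox Green dye at 600 cells/well, left 5 h at 37 C/5% CO2, then given compounds in DMSO. Fluorescence from dye bound to dead-cell DNA was read repeatedly over 40 h of treatment at 37 C.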
Assay [13] is described as follows: qHTS RealTime-Glo MT Cell Viability Assay in HepG2 cells - 32 hour (AID 1224877). Further: nearly all actives have a fitted effect of over 55% in size. The gist of the method:
as §1

Assay [14] is described as follows: A CellTox Green Cytotoxicity Assay to monitor cytotoxicity in HepG2 cells - 24 hour (AID 1224878). Further: nearly all actives have a fitted effect of over 45% in size. The gist of the method:
as §6

A short description of assay [15]: A CellTox Green Cytotoxicity Assay to monitor cytotoxicity in HepG2 cells - 40 hour (AID 1224879). Further: nearly all actives have a fitted effect of over 40% in size. Further: potency means the concentration at half of the fitted maximal effect. The procedure, abridged: as §6
Assay [16] is described as follows: qHTS RealTime-Glo MT Cell Viability Assay in HEK293 cells - 0 hour (AID 1224880). The gist of the method: as §5
The nature of assay [17]: qHTS assay to identify small molecule agonists of H2AX - cell viability counter screen (AID 1224847; calls by dose curve; further: top concentration of the series differs between compounds; nearly all actives have a fitted effect of over 30% in size). The procedure, abridged:
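After overnight plating of 1000 CHO-K1 cells per well, a 15-concentration compound series was applied for 3 hr at 37C. Luminescence from CellTiter-Glo, read following 30 min at room temperature, reflected cell viability.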

A short description of assay [18]: qHTS RealTime-Glo MT Cell Viability Assay in HepG2 cells - 40 hour (AID 1224870). Further: nearly all actives have a fitted effect of over 50% in size. The gist of the method:
as §4

Assay [19] is described as follows: qHTS assay to identify small molecule antagonists of the estrogen related receptor (ERR) signaling pathway from Tox21 library (AID 1224848). Further: nearly all actives have a fitted effect of over 50% in size. The gist of the method:
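Cells: ERR line, 2,000/well; 6 h preincubation 37 C/5% CO2. Cpd in DMSO via pin tool; 18 h, 37 C. ONE-Glo, 30 min RT, luminescence.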

The nature of assay [20]: qHTS assay to identify small molecule agonists of the estrogen related receptor (ERR) signaling pathway from Tox21 library (AID 1224849; calls by dose curve; further: nearly all actives have a fitted effect of over 15% in size). To be noted: ERR reporter cell line, ONE-Glo luciferase, 18 h; at 92.4 µM (top of the series). The procedure, abridged:
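ERR reporter cell line (NTP) seeded, rested 6 h at 37 C/5% CO2, then pinned with Tox21 compounds in DMSO. After 18 h at 37 C, ONE-Glo luciferase luminescence was read following 30 min at room temperature.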

SMILES strings stand for the structures. Several values for one entry are separate records, joined by “and”; a condition that tells them apart may be missing. Identical values can stand only once. A number with no mark means an inactive call. Inconclusive results are not listed. Activity calls are given as the source filed them. Unless noted, the call rests on the fitted dose curve; in most records, active means well fitted curve in the direction sought with a large enough effect in the repeat runs; inconclusive means weak or mixed curves; inactive means no such curve, though single readings can be large; an effect the other way counts as inactive or inconclusive.
On the % scale 0 is the no-effect control and ±100 the full control effect.

`CC(C)=CC1C(C(=O)OCc2coc(Cc3ccccc3)c2)C1(C)C` (centres undefined): the Potency entry in assay [1], in assay [2], in assay [4], in [5], in assay [6] and in assay [7] was “inactive” throughout. The Potency result in [8], in assay [9], in assay [11], in [12], in assay [13] and in assay [14] was “inactive” throughout. The Potency entry in assay [15] and in assay [16] was “inactive” each time. Further, in [3], the compound was classed as inactive. Also, the max response in assay [10] was -17.8%.
Take `c1ccc(-c2cccc(-c3ccccc3)c2)cc1`: the Potency result in assay [1], in assay [2], in [17], in [4], in [5] and in assay [18] was “inactive” in each case. Also, the Potency entry in assay [7], in assay [8], in [9], in assay [11], in [12] and in [13] was “inactive” each time. The Potency entry in assay [14], in assay [15] and in [16] was “inactive” each time. Moreover, the max response in [10] was -23.8%.
Turning to `CC(C)NC(C)C`, the Potency entry in [1], in assay [2], in assay [17], in assay [4], in assay [5] and in [6] was “inactive” each time. Further, the Potency result in [18], in assay [7], in assay [8], in assay [9], in assay [11] and in assay [12] was “inactive” throughout. Besides, the Potency result in [13], in assay [15] and in assay [16] was “inactive” each time. Also, the max response in assay [10] is 17.8% and 3.33%.
As to `N#CC(Br)Br`, the Potency result in assay [1], in [2], in assay [4], in [5], in assay [6] and in assay [18] was “inactive” throughout. Besides, the Potency entry in [7], in assay [8], in assay [9], in assay [11], in [12] and in assay [13] was “inactive” each time. Further, the Potency result in [14], in [15] and in assay [16] was “inactive” each time. Moreover, in [3], the outcome was inactive. The max response in assay [10] is -17% and 1.39%.
On to `CCCCNC(=O)n1c(NC(=O)OC)nc2ccccc21`, for which the Potency result in assay [1], in [2], in [4], in assay [7], in assay [8] and in assay [9] was “inactive” throughout. Moreover, the Potency result in [11], in [12], in assay [13], in assay [14] and in assay [16] was “inactive” throughout. Further, the compound was called inactive in [3]. Also, the Potency was 6.88 µM (active) in [10]; 7.72 µM (active) and 11 µM (active) in assay [15].
In the case of `O=Cc1ccco1`, the Potency entry in assay [1], in assay [2], in assay [17], in assay [19], in assay [4] and in assay [5] was “inactive” each time. Also, the Potency result in assay [6], in [18], in assay [8], in assay [9], in [12] and in assay [13] was “inactive” each time. The Potency entry in [14], in [15] and in assay [16] was “inactive” in each case. Further, in assay [20], the activity change, positive = activation is 0.408% and 7.35%. In addition, in assay [7], the Potency was 21.1 µM (active). In assay [10], the max response is -0.5%.
For the compound `COc1ccc(C(CN(C)C)C2(O)CCCCC2)cc1` (centres undefined), the Potency entry in [1], in assay [2], in assay [17], in [4], in [5] and in assay [6] was “inactive” in each case. Also, the Potency entry in assay [18], in assay [7], in assay [8], in assay [9], in [11] and in [12] was “inactive” in each case. Besides, the Potency result in assay [13], in assay [14], in assay [15] and in [16] was “inactive” each time. Moreover, the max response in assay [10] is -15.6% and -9.44%.

The values are drawn from PubChem BioAssay (Tox21).
